# Unmarked numbers belong to inactive results. Active and inactive are the calls of the source. Calls follow the shape of the dose curve; as a rule, active = well fitted curve in the direction sought with a large enough effect in the repeat runs; inconclusive = weak or mixed curves; inactive = flat fitted curve, though single readings scatter.
# Experiment: qHTS assay to test for compound auto fluorescence at 460 nm (blue) in HepG2 cell free culture (AID 720685)
# Conditions: Cell-free culture medium, blue autofluorescence 405/460 nm; series mostly up to 91.3 µM; fluorescence, % of fluorescent control: at the top concentration
# Source text: U.S. Tox21 Program National Center for Advancing Translational Sciences [NCATS] NIH Chemical Genomics Center [NCGC] U.S. Environmental Protection Agency [EPA] National Institutes of Environmental Health Sciences [NIEHS] National Toxicology Program [NTP] U.S. Food and Drug Administration [FDA] Tox21 Assay Overview: Compound auto fluorescence often interferes with screening of the compound library against various biological targets and signaling pathways. Some of these compounds may have fluorophoric properties. Such properties may interfere with the assay outputs resulting in false positives and/or negatives. To decrease such complications and ensure the compound activities are relevant in terms of biological response, the Tox21 10K compound library was screened for auto fluorescence. From the fluorophores used as reporter signals in our screening assays, the auto fluorescence equivalencies of compounds against three fluorophores have been evaluated: Triamterene, Fluorescein and Rose Bengal sodium for blue, green and red fluorescence, respectively. The fluorescence intensities were measured using Excitation/Emission wavelengths at 405/460nm, 485/535nm and 540/590nm for blue, green and red labels, respectively. This assay includes the blue fluorescence data.
# Tox21 Assay Protocol Summary: 5 uL of culture medium (MEM containing 10% FBS) per well was dispensed into black wall/clear bottom 1536-well plates using a Multidrop Combi Dispenser (ThermoFisher Scientific, Waltham, MA). After 23 nL compound or DMSO vehicle was transferred into assay plate by a pintool work station (Kalypsys, San Diego, CA), fluorescence intensities in the assay plates were measured by an Envision (PerkinElmer, Shelton, CT) plate reader using three labels for measuring blue, green and red fluorescence at […] 460, 535 and 590nm respectively.
# % is scaled to controls: 0 for no effect and ±100 for the full control effect.
Structure (SMILES),"fluorescence, % of fluorescent control",Potency
O=C(O)Cc1ccc(-c2ccccc2)cc1,-0.109% [at 18.6 µM],
COc1cc2c(cc1OC)-c1cc(=Nc3c(C)cc(C)cc3C)n(C)c(=O)n1CC2,0.0335% [at 46 µM],
CCN(CC)CCNC(=O)c1ccc(NC(C)=O)cc1,-0.0005% [at 46 µM],
Cc1ccc(S)cc1,0.0608%,
CC1=NN(c2ccc(C(=O)O)cc2)C(=O)C1,0.0239%,
CN(C)CCOC1=Cc2ccccc2Sc2ccc(Cl)cc21,-0.0112% [at 46 µM],
O=C1OCCN1/N=C/c1ccc([N+](=O)[O-])o1,0.0546% [at 46 µM],
CCCCN(CCCC)C(=S)SSC(=S)N(CCCC)CCCC,-0.0715%,
CCOC(=O)C(C)Oc1ccc(Oc2nc3ccc(Cl)cc3o2)cc1 (stereo not given),0.0017%,
Cc1cc(C(=C2C=CC(=Nc3ccc(S(=O)(=O)O)cc3S(=O)(=O)O)C=C2)c2ccc(Nc3ccc(S(=O)(=O)O)cc3)cc2)ccc1N,1.2%,
COCCOC(=O)C1=C(C)NC(C)=C(C(=O)OC/C=C/c2ccccc2)C1c1cccc([N+](=O)[O-])c1 (stereo not given),-0.0444% [at 46 µM],
O=C1NCCN1,0.0143%,
COC(OC)(C(=O)c1ccccc1)c1ccccc1,-0.0299%,
CC(C)(CCl)c1ccccc1,-0.0577%,
CN(C)C(=O)Nc1ccc(Oc2ccc(Cl)cc2)cc1,-0.0129%,
Cc1ccc(/C=N/n2c(-c3ccccc3)csc2=S)cc1,0.0035% [at 46 µM],
C(=C\c1ccccc1)/CN1CCN(C(c2ccccc2)c2ccccc2)CC1,0.108% [at 18.6 µM],
CN1CCCN=C1/C=C/c1cccs1,-0.101% [at 46 µM],
CN1CCN(c2c(F)cc3c(=O)c(C(=O)O)cn4c3c2OCN4C)CC1,0.0568% [at 46 µM],
O=C(c1ccc(O)cc1)c1ccc(Cl)cc1,-0.132% [at 95.7 µM],

Structure (SMILES),"fluorescence, % of fluorescent control",Potency
O=C(Nc1ccc([N+](=O)[O-])cc1)Nc1ccc([N+](=O)[O-])cc1,0.038% [at 46 µM],
CC(C)CCCC(=O)O,-0.0702%,
CCOC(=O)[C@@H](C)Oc1ccc(Oc2nc3ccc(Cl)cc3o2)cc1,-0.0358%,
O=C(CS)OCCOC(=O)CS,0.0278%,
COC(=O)Nc1nc2ccc(C(=O)c3cccs3)cc2[nH]1,-0.0031% [at 46 µM],
CCCCC(CC)COC(=O)COc1ccc(Cl)cc1C (stereo not given),-0.0371%,
O=C(O)c1cccnc1C(=O)O,-0.0354%,
CC(C)=CC=O,0.081% [at 95.7 µM],
C[Si](NC1CCCCC1)(NC1CCCCC1)NC1CCCCC1,0.195%,
CCOc1cc(N)c(Cl)cc1C(=O)NCC1CN(Cc2ccc(F)cc2)CCO1 (stereo not given),-0.177% [at 46 µM],
ON(Cc1ccccc1)Cc1ccccc1,0.0802%,
O=C(OCCOCCO)c1ccccc1Nc1cccc(C(F)(F)F)c1,-0.0111% [at 18.6 µM],
CC1CN(c2cc3c(cc2F)c(=O)c(C(=O)O)cn3-c2ccc(F)cc2F)CCN1 (stereo not given),0.193% [at 46 µM],
NC(=O)Nc1ccc(Cl)c(Cl)c1,0.0355%,
COc1cc2ncnc(Nc3ccc(F)c(Cl)c3)c2cc1OCCCN1CCOCC1,-0.0167% [at 46 µM],
CC(=O)[C@H]1CC[C@H]2[C@@H]3C[C@H](C)C4=CC(=O)CC[C@]4(C)[C@H]3[C@@H](O)C[C@]12C,0.0471% [at 18.6 µM],
O=c1[nH]c2ccc(S(=O)CCN3CCC(Cc4ccc(F)cc4)CC3)cc2o1 (stereo not given),0.119%,
CCCCCCCC/C=C\CCCCCCCC(=O)OC(CO)CO,-0.0076%,
CC(N)CN (stereo not given),-0.103% [at 95.7 µM],
O=C(CCCCCCC(=O)Nc1ccccc1)NO,,inactive

# — PubChem BioAssay (Tox21)
